Screens from PubChem.
ASK1 inh = ASK1 kinase inhibitors, primary screen, biochemical, AlphaScreen | inhibition, % at 7.44 µM | AlphaScreen MKK6 phosphorylation by ASK1, luminescence | actives 0.99% (n = 22,000) | AID 1159602, 2016; in the data active = inhibition above about 35%
ULK1 inh = ULK1 kinase inhibitors, primary screen, biochemical, AlphaScreen; Serine/threonine-protein kinase ULK1 (Homo sapiens), O75385; AlphaScreen Atg13 phosphorylation by ULK1, luminescence; inhibition, % at 5.96 µM; actives 1.9% (n = 30,000); in the data active = inhibition above about 43%
TruHits interf = AlphaScreen signal interference by compounds, dose response, artefact control for ASK1 inhibitor project, biochemical, TruHits beads; actives 20% (n = 220); signal interference counterscreen; shares compounds with ASK1 inh; IC50, µM; AID 1159604, 2016;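 active = IC50 of 10 µM or lower in the counterscreen; inactive = IC50 above 10 µM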;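 also: loss of AlphaScreen light from TruHits beads alone with no ASK1 enzyme present; potency of signal reduction so a low IC50 flags an assay artifact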
Large screens that a line does not name were inactive (follow-up assays come after a bar, where shown). Only some compounds are listed: those with a hit (about 2.5% of all), similar ones and a draw of the others.

CCN(CC)c1nc(Nc2ccc(N3CCOCC3)cc2)nc(Nc2ccc(-n3ccnc3)cc2)n1	ASK1 inh 41 | TruHits interf 6
COc1cc2nc(-c3cccc(N)c3)nc(NCc3cccnc3)c2cc1OC	none
CC(=O)OC[C@H]1O[C@@H](OC(C)=O)[C@H](OC(C)=O)[C@@H]1OC(C)=O	none (no result: ASK1 inh)
COc1cc(Nc2cc(C)nc(-c3ccc(C(=O)NC4CC4)cc3)n2)cc(OC)c1OC	none
Cc1[nH]ncc1-c1ccc(NC(=O)C2COc3ccc(F)cc3C2)c(N(C)CCN(C)C)c1 (centres undefined)	none
Nc1nccc(-c2cc(F)c3nc(C4COc5ccc(C(=O)NCCc6cccs6)cc5C4)[nH]c3c2)n1 (centres undefined)	none
COc1ccc(CCNc2ccnc(Nc3cccc(N(C)C)c3)n2)cc1	ASK1 inh 38 | TruHits interf inactive
O=C(Cc1cn(-c2ccc(N3CCN(Cc4ccc5c(c4)OCO5)CC3)nn2)c2ccccc12)Nc1ccc(N2CCOCC2)cc1	ASK1 inh 39 | TruHits interf inactive
Cc1ncn(-c2ccc(Nc3ncc4cccc(-c5cnn(-c6ccccc6)c5)c4n3)cc2)n1	none
COc1cc2nc(NCc3ccc4c(c3)OCO4)nc(Nc3ccc(N4CCOCC4)cc3)c2cc1OC	ASK1 inh 51 | TruHits interf 6.3
O=C(NC1CCN(Cc2ccccc2)CC1)c1csc(Nc2ccccc2)n1	none
COc1cc2nc(Nc3ccc(-n4ccnc4)cc3)nc(Nc3ccc4c(c3)OCO4)c2cc1OC	ASK1 inh 49 | TruHits interf inactive
COc1cc2nc(Nc3ccc(N4CCOCC4)cc3)nc(Nc3ccc4c(c3)OCO4)c2cc1OC	ASK1 inh 54 | TruHits interf 4.8
NC(=O)c1ccc(-c2nc(NCc3cccc(C(F)(F)F)c3)c3ncn(Cc4ccc(C(F)(F)F)cc4)c3n2)cc1	ASK1 inh 41 | TruHits interf inactive
CCCNc1nc(Nc2ccncn2)nc2c1ncn2C(C)C	none
CNC(=O)c1ccccc1Nc1cc(NC(=O)C(C)(C)c2ccccc2)ncc1C(F)(F)F	none
CC(C)NC1CCC(Nc2cc(Nc3ccccc3C(N)=O)c(C(F)(F)F)cn2)CC1 (centres undefined)	none
CCN(CC)c1nc(Cl)nc(NCCN(C(C)C)C(C)C)n1	none
O=C(O)CCC(=O)Nc1ccc(S(=O)(=O)N2CCOC3CCCCC32)cc1 (centres undefined)	none (no result: ASK1 inh)
COc1ccc(C)cc1NC(=O)Nc1cnn(-c2cccc(C(=O)Nc3cc(OC)c(OC)c(OC)c3)c2)c1	none
CNC(=O)c1ccc2c(c1)CC(C(=O)Nc1ccc(-c3cn[nH]c3)cc1OCCN(C)C)CO2 (centres undefined)	none
CCNc1nc(NCC)nc(SCCO)n1	none (no result: ASK1 inh)
COc1cc(NC(=O)c2cccc(-n3cc(NC(=O)Nc4ccc(-c5ccccc5)cc4)cn3)c2)cc(OC)c1OC	ASK1 inh 49 | TruHits interf inactive
N[C@H]1CC[C@@H](C(=O)Nc2cccc3cnccc23)C1	none
Cc1cnc(-c2csc3ccccc23)nc1Nc1ccc(N2CCOCC2)cc1	ASK1 inh 42 | TruHits interf inactive
Cc1c[nH]c2ncnc(-c3ccc(NC(=O)Nc4ccccc4)cc3)c12	ASK1 inh 39 | TruHits interf inactive
COc1ccc(CCNc2nc(Nc3ccc4ncccc4c3)ncc2C)cc1	none
CCN(CC)c1nc(NCCN2CCOCC2)nc(Nc2ccc(-n3ccnc3)cc2)n1	none
CC(=O)c1cccc(-c2ncc(C)c(Nc3ccc(N4CCOCC4)cc3)n2)c1	none
COc1cc(N2CCOCC2)ccc1Nc1cc(Nc2ccccc2-c2ncco2)c(C(F)(F)F)cn1	none
Cc1cc(NCCc2ccc(O)cc2)nc(N2CCN(Cc3ccc4c(c3)OCO4)CC2)n1	ASK1 inh 37 | TruHits interf inactive
COc1ccc(CCNc2ccnc(Nc3ccc(N4CCOCC4)cc3)n2)cc1	ASK1 inh 43 | TruHits interf inactive
Nc1ccc(O)c(N)c1	none (no result: ASK1 inh)
COc1cc(Nc2nc(Nc3cccnc3)ncc2C)cc(OC)c1OC	none
CCN(CC)c1nc(NCc2cccc(C(F)(F)F)c2)nc(Nc2ccc(N3CCOCC3)cc2)n1	none
COc1ccc(-c2nc(NCc3cccnc3)c3[nH]cnc3n2)cn1	none
c1cc(Nc2ccc3c(c2)OCO3)nc(N2CCN(Cc3ccc4c(c3)OCO4)CC2)n1	ASK1 inh 37 | TruHits interf inactive
Cc1nn(C)c(C)c1-c1nccc(Nc2ccc(N3CCOCC3)cc2)n1	none
Cc1cnc(-c2c(C)nn(C)c2C)nc1NCCc1ccc(O)cc1	none
Cc1cnc(-c2cccc(N)c2)nc1Nc1ccc(N2CCOCC2)cc1	ASK1 inh 51 | TruHits interf inactive
CC(=O)c1cccc(-c2nc(NCc3ccccc3)c3ncn(Cc4ccc(C(F)(F)F)cc4)c3n2)c1	ASK1 inh 46 | TruHits interf inactive
Cc1[nH]ncc1-c1ccc2nc(NC(=O)C3COc4ccc(F)cc4C3)sc2c1 (centres undefined)	ASK1 inh 39 | TruHits interf inactive
COc1cccc(CN(CCO)Cc2ccccc2)c1OC	none (no result: ASK1 inh)
O=C(Cc1cccs1)N/N=C\c1ccc[nH]1	none (no result: ASK1 inh)
Cc1nn(C(=O)c2ccc(Br)cc2)c(C)c1S(=O)(=O)N1CCCC1	none (no result: ASK1 inh)
